According to PubChem BioAssay (EPA / NIEHS):
Results filed as inconclusive are left out. Calls of active or inactive are those of the source. How the source made its calls, unless noted: active means hit-call score of the fitted dose curve at least 0.9, where 1 is the maximum; inactive means score below 0.9.

System: not listed separately
Experiment: ATG_VDRE_CIS: Attagene CIS-FACTORIAL HepG2 Assay for human Vitamin D Receptor Element (VDRE) (AID 2282968)
Details: HepG2 VDRE cis-reporter transcription, actives raise or lower the signal
Method in brief: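 Cell-based multiplexed reporter format in human liver HepG2 cells, 24 h post-dose. Fluorescence from capillary electrophoresis of reporter cDNA gives the signal, with DMSO as negative control and baseline.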
With `O=C(N[C@H](c1ccccc1)[C@@H]1CN2CCC1CC2)c1c(Cl)ccc(C(F)(F)F)c1Cl` the outcome was “inactive”. With `COC(=O)c1ccccc1N` the outcome was “inactive”. For `CN(C)c1ccc(C(=O)c2ccc(N(C)C)cc2)cc1`, the outcome was “inactive”. In the case of `CC(C)(C)OOC(=O)c1ccccc1`, the outcome is reported as “inactive”. For `CCN(CC)N=O`, the outcome was “inactive”. For `Nc1cc(Cl)cc(C(=O)O)c1Cl`, the outcome was “inactive”. For `CN(C)C(=O)Nc1ccc(Cl)cc1`, the outcome was “inactive”. In the case of `c1ccc(C2CO2)cc1` (centres undefined), the outcome is reported as “inactive”. For `CCC12COCN1COC2`, the outcome was “inactive”. For `CC(C)(O)c1cnn2c(-c3ccc(F)c(-c4c(F)cccc4C#N)c3)cnc2n1`, the AC50 was 0.538 µM (active). In the case of `Clc1ccc(C(c2ccc(Cl)cc2)C(Cl)(Cl)Cl)cc1`, the outcome is reported as “inactive”. In the case of `CC(C)(C)C(O)(CCc1ccc(Cl)cc1)Cn1cncn1` (centres undefined), the outcome is reported as “inactive”. In the case of `CO[C@@H]1[C@H](OC(=O)NC(=O)CCl)CC[C@]2(CO2)[C@H]1[C@@]1(C)O[C@@H]1CC=C(C)C`, the outcome is reported as “inactive”. With `Oc1ccccc1Cl` the outcome was “inactive”. For `Clc1ccccc1Cl`, the outcome was “inactive”. In the case of `Clc1ccc(Cl)c(Cl)c1`, the outcome is reported as “inactive”. With `CNC(=O)Oc1cccc2c1OC(C)(C)C2` the outcome was “inactive”. For `N#CC(Br)(Br)C(N)=O`, the outcome was “inactive”.

Target: Nuclear receptor subfamily 1 group I member 3 (Homo sapiens) (UniProt Q14994)
Sequence (Q14994 whole entry, looked up): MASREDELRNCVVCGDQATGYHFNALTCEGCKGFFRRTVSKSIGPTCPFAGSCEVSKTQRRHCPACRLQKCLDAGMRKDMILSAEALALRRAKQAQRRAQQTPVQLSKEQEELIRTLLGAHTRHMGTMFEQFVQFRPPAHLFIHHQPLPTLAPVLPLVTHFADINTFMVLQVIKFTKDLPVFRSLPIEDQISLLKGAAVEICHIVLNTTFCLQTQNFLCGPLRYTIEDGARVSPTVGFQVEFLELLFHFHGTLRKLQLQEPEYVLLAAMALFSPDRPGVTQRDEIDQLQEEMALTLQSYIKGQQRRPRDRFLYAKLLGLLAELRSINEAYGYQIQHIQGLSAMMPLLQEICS
Experiment: ATG_CAR_TRANS: Attagene TRANS-FACTORIAL HepG2 Assay for human Constitutive Androstane Receptor (CAR) (AID 2282969; active means hit-call score of the fitted dose curve at least 0.9, where 1 is the maximum;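 further: activators raise reporter mRNA above DMSO so AC50 marks induction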)
Details: HepG2 Attagene TRANS-FACTORIAL CAR reporter
Method in brief: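 HepG2 cells transiently transfected with GAL4-UAS reporter units; TRANS format reads activity of exogenous chimeric NR-Gal4 protein. After 24 h dosing, reporter mRNA quantified by RT-PCR, 6-FAM labelling and capillary electrophoresis; gain of signal fitted against DMSO.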
With `N#CC(Br)Br` the outcome was “inactive”. For `Nc1ccc(Oc2ccc(N)cc2)cc1`, the outcome was “inactive”. With `CCCCOC(=O)c1ccccc1C(=O)OCc1ccccc1` the outcome was “inactive”. In the case of `Oc1ccccc1Cl`, the outcome is reported as “inactive”. In the case of `CNC(=O)Oc1cccc2c1OC(C)(C)C2`, the outcome is reported as “inactive”.

Target: Estrogen receptor (Homo sapiens) (UniProt P03372)
Sequence (P03372 whole entry, looked up): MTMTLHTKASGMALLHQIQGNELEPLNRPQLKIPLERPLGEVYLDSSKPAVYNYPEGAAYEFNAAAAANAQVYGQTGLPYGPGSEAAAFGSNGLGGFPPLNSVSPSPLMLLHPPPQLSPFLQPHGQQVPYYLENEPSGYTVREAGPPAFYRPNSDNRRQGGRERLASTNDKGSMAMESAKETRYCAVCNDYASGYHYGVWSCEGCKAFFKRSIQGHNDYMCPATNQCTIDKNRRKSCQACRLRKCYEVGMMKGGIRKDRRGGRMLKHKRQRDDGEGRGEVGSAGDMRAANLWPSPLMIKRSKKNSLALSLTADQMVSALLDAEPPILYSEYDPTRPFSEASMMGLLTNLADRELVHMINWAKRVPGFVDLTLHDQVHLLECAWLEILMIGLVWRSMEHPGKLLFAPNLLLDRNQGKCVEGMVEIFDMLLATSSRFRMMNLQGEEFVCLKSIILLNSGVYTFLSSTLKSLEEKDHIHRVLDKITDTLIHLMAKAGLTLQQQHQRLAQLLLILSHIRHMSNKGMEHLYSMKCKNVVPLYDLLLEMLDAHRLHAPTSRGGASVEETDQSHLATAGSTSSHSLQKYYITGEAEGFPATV
Experiment: ATG_ERa_TRANS: Attagene TRANS-FACTORIAL HepG2 Assay for human Estrogen Receptor alpha (ERa) (AID 2282970; active means hit-call score of the fitted dose curve at least 0.9, where 1 is the maximum)
Details: HepG2 Attagene TRANS ERa GAL4 reporter, mRNA
Method in brief: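 HepG2 cells transiently transfected with multiplexed GAL4-UAS reporter units read out chimeric NR-Gal4 activity. After 24 h compound exposure, reporter mRNA was quantified by RT-PCR, 6-FAM labeling, HpaI digestion and capillary electrophoresis, relative to DMSO.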
In the case of `N#CC(Br)Br`, the outcome is reported as “inactive”. For `CCCCCCCCCCCCCN1CC(C)OC(C)C1` (centres undefined), the outcome was “inactive”. In the case of `ClC1=C(Cl)C2(Cl)C3C(Cl)C=CC3C1(Cl)C2(Cl)Cl` (centres undefined), the outcome is reported as “inactive”. With `O=C(Nc1ccccc1)c1ccccc1I` the outcome was “inactive”. For `CNC(=O)Oc1cccc2c1OC(C)(C)C2`, the outcome was “inactive”.

Target: Steroid hormone receptor ERR1 (Homo sapiens) (UniProt P11474)
Sequence (P11474 whole entry, looked up): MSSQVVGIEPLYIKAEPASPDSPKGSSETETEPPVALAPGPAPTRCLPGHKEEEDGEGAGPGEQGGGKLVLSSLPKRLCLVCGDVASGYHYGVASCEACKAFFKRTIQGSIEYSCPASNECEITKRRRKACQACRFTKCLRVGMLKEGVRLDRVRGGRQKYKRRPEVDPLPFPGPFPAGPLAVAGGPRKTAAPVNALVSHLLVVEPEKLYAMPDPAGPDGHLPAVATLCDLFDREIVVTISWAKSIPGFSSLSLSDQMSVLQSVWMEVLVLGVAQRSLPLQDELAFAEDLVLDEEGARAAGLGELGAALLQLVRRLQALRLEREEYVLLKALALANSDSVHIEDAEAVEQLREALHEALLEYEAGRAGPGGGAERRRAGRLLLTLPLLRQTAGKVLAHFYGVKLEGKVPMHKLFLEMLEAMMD
Experiment: ATG_ERRa_TRANS: Attagene TRANS-FACTORIAL HepG2 Assay for human Estrogen-Related Receptor alpha (ERRa) (AID 2282971; active means hit-call score of the fitted dose curve at least 0.9, where 1 is the maximum)
Details: HepG2 Attagene TRANS reporter, ERRa transactivation
Method in brief: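 HepG2 cells transiently transfected with GAL4-UAS reporter units and chimeric NR-Gal4 constructs; after 24 hour compound incubation, reporter mRNA quantified by RT-PCR, fluorescent labelling and capillary electrophoresis, gain of signal versus DMSO.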
With `O=C(N[C@H](c1ccccc1)[C@@H]1CN2CCC1CC2)c1c(Cl)ccc(C(F)(F)F)c1Cl` the outcome was “inactive”. For `COC(=O)c1ccccc1N`, the outcome was “inactive”. For `Nc1ccc(Oc2ccc(N)cc2)cc1`, the outcome was “inactive”. With `Nc1cc(Cl)cc(C(=O)O)c1Cl` the outcome was “inactive”. With `Clc1ccc(C(c2ccc(Cl)cc2)C(Cl)(Cl)Cl)cc1` the outcome was “inactive”. In the case of `Clc1ccc(Cl)c(Cl)c1`, the outcome is reported as “inactive”.

Target: X-box-binding protein 1 (Homo sapiens) (UniProt P17861)
Sequence (P17861 whole entry, looked up): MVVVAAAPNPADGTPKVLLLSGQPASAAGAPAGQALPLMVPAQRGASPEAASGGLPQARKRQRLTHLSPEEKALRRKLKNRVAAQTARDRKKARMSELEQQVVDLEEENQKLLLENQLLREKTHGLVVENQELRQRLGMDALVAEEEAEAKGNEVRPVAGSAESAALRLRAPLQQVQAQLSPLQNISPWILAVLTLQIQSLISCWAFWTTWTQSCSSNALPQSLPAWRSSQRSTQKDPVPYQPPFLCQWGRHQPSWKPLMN
Experiment: ATG_Xbp1_CIS: Attagene CIS-FACTORIAL HepG2 Assay for human X-box Binding Protein 1 (XBP1) (AID 2282972)
Details: HepG2 XBP1 cis-element reporter, Attagene multiplex; actives raise or lower the signal
Method in brief: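 Fluorescence-labelled cDNA fragments from reporter transcripts, separated by capillary electrophoresis, give the signal. Source: HepG2 cells transfected with promoter-driven reporter units, harvested 24 h post-dose. DMSO served as reference for bidirectional curve fitting.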
With `Cn1cc(-c2ccccc2)c(=O)c(-c2cccc(C(F)(F)F)c2)c1` the outcome was “inactive”. For `O=C(N[C@H](c1ccccc1)[C@@H]1CN2CCC1CC2)c1c(Cl)ccc(C(F)(F)F)c1Cl`, the outcome was “inactive”. In the case of `N#CC(Br)Br`, the outcome is reported as “inactive”. With `COC(=O)c1ccccc1N` the outcome was “inactive”. For `CN(C)c1ccc(C(=O)c2ccc(N(C)C)cc2)cc1`, the outcome was “inactive”. For `ClCCOCCCl`, the outcome was “inactive”. With `CC(C)(C)OOC(=O)c1ccccc1` the AC50 was 150 µM (active). For `CCN(CC)N=O`, the outcome was “inactive”. In the case of `Nc1ccc(Oc2ccc(N)cc2)cc1`, the outcome is reported as “inactive”. For `Nc1cc(Cl)cc(C(=O)O)c1Cl`, the outcome was “inactive”. In the case of `CN(C)C(=O)Nc1ccc(Cl)cc1`, the outcome is reported as “inactive”. In the case of `c1ccc(C2CO2)cc1` (centres undefined), the outcome is reported as “inactive”. With `CCC12COCN1COC2` the outcome was “inactive”. For `CC(C)(O)c1cnn2c(-c3ccc(F)c(-c4c(F)cccc4C#N)c3)cnc2n1`, the outcome was “inactive”. With `Clc1ccc(C(c2ccc(Cl)cc2)C(Cl)(Cl)Cl)cc1` the outcome was “inactive”. In the case of `CCN(CC)CCO`, the outcome is reported as “inactive”. In the case of `CC(C)(C)C(O)(CCc1ccc(Cl)cc1)Cn1cncn1` (centres undefined), the outcome is reported as “inactive”. In the case of `CCCCCCCCCCCCCN1CC(C)OC(C)C1` (centres undefined), the outcome is reported as “inactive”. In the case of `ClC1=C(Cl)C2(Cl)C3C(Cl)C=CC3C1(Cl)C2(Cl)Cl` (centres undefined), the outcome is reported as “inactive”. With `C[N+](C)(C)CC1CO1` (centres undefined) the outcome was “inactive”. In the case of `CO[C@@H]1[C@H](OC(=O)NC(=O)CCl)CC[C@]2(CO2)[C@H]1[C@@]1(C)O[C@@H]1CC=C(C)C`, the AC50 is reported as 30.9 µM (active). In the case of `CCCCOC(=O)c1ccccc1C(=O)OCc1ccccc1`, the outcome is reported as “inactive”. In the case of `O=C(Nc1ccccc1)c1ccccc1I`, the outcome is reported as “inactive”. In the case of `Oc1ccccc1Cl`, the outcome is reported as “inactive”. For `Clc1ccccc1Cl`, the outcome was “inactive”. In the case of `Clc1ccc(Cl)c(Cl)c1`, the outcome is reported as “inactive”. For `CNC(=O)Oc1cccc2c1OC(C)(C)C2`, the outcome was “inactive”. For `N#CC(Br)(Br)C(N)=O`, the outcome was “inactive”.

Target: Androgen receptor (Homo sapiens) (UniProt P10275)
Sequence (P10275 whole entry, looked up): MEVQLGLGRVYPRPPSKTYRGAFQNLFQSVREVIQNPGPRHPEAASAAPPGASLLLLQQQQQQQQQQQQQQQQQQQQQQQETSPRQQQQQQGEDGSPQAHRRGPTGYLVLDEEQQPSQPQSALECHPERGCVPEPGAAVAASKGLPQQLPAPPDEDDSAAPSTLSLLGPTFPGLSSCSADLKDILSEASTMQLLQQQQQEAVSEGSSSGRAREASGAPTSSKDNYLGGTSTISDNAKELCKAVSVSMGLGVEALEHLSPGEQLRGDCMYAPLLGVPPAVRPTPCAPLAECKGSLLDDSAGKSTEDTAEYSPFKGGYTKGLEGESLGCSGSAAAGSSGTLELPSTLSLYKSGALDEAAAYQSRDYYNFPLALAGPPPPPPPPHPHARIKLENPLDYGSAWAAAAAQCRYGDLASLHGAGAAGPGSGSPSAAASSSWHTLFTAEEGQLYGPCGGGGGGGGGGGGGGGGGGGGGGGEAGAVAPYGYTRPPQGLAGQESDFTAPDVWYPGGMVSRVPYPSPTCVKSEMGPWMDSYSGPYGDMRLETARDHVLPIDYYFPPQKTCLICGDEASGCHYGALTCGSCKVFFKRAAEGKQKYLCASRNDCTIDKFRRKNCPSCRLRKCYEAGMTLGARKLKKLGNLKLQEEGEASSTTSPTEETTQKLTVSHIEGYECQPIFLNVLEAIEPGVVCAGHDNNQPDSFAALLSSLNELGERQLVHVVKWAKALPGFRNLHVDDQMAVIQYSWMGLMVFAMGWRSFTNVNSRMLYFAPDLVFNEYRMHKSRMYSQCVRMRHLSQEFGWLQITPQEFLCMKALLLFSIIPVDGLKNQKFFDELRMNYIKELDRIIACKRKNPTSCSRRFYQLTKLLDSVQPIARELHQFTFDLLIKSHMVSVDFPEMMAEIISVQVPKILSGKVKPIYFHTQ
Experiment: ATG_AR_TRANS: Attagene TRANS-FACTORIAL HepG2 Assay for human Androgen Receptor (AR) (AID 2282973; active means hit-call score of the fitted dose curve at least 0.9, where 1 is the maximum)
Details: HepG2 Attagene TRANS-FACTORIAL AR reporter transcription
Method in brief: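 HepG2 cells transiently transfected with AR-Gal4 chimera and GAL4-UAS reporter units; chemical exposure 24 h. Reporter mRNA quantified by RT-PCR with fluorescent labelling and capillary electrophoresis; gain-of-signal fitted against DMSO.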
In the case of `CC(C)(O)c1cnn2c(-c3ccc(F)c(-c4c(F)cccc4C#N)c3)cnc2n1`, the outcome is reported as “inactive”. For `CO[C@@H]1[C@H](OC(=O)NC(=O)CCl)CC[C@]2(CO2)[C@H]1[C@@]1(C)O[C@@H]1CC=C(C)C`, the outcome was “inactive”. With `O=C(Nc1ccccc1)c1ccccc1I` the outcome was “inactive”. With `CNC(=O)Oc1cccc2c1OC(C)(C)C2` the outcome was “inactive”.

System: not listed separately
Experiment: ATG_GAL4_TRANS: Attagene TRANS-FACTORIAL HepG2 Assay for GAL4 (Internal Marker) (AID 2282976; active means hit-call score of the fitted dose curve at least 0.9, where 1 is the maximum)
Details: HepG2 Attagene TRANS GAL4 internal marker reporter
Method in brief: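 Background-control readout: GAL4-UAS reporter transcript in transiently transfected HepG2 cells after 24 h compound exposure. Measured by RT-PCR, 6-FAM primer extension, HpaI digest and capillary electrophoresis; gain-of-signal fit versus DMSO.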
For `Cn1cc(-c2ccccc2)c(=O)c(-c2cccc(C(F)(F)F)c2)c1`, the outcome was “inactive”. With `N#CC(Br)Br` the outcome was “inactive”. With `CN(C)C(=O)Nc1ccc(Cl)cc1` the outcome was “inactive”. In the case of `CCC12COCN1COC2`, the outcome is reported as “inactive”. For `Clc1ccc(C(c2ccc(Cl)cc2)C(Cl)(Cl)Cl)cc1`, the outcome was “inactive”. In the case of `CC(C)(C)C(O)(CCc1ccc(Cl)cc1)Cn1cncn1` (centres undefined), the outcome is reported as “inactive”. With `CCCCOC(=O)c1ccccc1C(=O)OCc1ccccc1` the outcome was “inactive”. For `Clc1ccc(Cl)c(Cl)c1`, the outcome was “inactive”.

Target: Estrogen-related receptor gamma (Homo sapiens) (UniProt P62508)
Sequence (P62508 whole entry, looked up): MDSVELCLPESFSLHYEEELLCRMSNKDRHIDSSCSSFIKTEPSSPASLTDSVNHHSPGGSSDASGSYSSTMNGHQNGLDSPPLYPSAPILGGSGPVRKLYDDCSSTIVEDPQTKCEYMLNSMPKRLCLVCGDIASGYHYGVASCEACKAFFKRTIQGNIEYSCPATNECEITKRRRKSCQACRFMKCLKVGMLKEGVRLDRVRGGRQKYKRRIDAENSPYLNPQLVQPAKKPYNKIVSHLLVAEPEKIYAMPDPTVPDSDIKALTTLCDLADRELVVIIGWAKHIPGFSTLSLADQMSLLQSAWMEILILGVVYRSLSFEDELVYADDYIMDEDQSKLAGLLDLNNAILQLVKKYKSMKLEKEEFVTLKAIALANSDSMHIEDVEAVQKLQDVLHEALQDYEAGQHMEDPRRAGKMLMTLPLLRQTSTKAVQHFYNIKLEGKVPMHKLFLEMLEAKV
Experiment: ATG_ERRg_TRANS: Attagene TRANS-FACTORIAL HepG2 Assay for human Estrogen-Related Receptor gamma (ERRg) (AID 2282977; active means hit-call score of the fitted dose curve at least 0.9, where 1 is the maximum;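 further: hits increase reporter signal over DMSO so potencies reflect activators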)
Details: HepG2 Attagene TRANS reporter, ERRg transactivation
Method in brief: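 HepG2 cells transiently transfected with multiplexed GAL4-UAS reporter units and chimeric NR-Gal4 constructs were exposed to test chemicals for 24 h. Reporter mRNA was measured by RT-PCR, 6-FAM primer extension, HpaI digestion and capillary electrophoresis; gain-of-signal versus DMSO.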
In the case of `O=C(N[C@H](c1ccccc1)[C@@H]1CN2CCC1CC2)c1c(Cl)ccc(C(F)(F)F)c1Cl`, the outcome is reported as “inactive”. For `Nc1ccc(Oc2ccc(N)cc2)cc1`, the outcome was “inactive”. In the case of `Nc1cc(Cl)cc(C(=O)O)c1Cl`, the outcome is reported as “inactive”. For `CC(C)(O)c1cnn2c(-c3ccc(F)c(-c4c(F)cccc4C#N)c3)cnc2n1`, the outcome was “inactive”. With `CO[C@@H]1[C@H](OC(=O)NC(=O)CCl)CC[C@]2(CO2)[C@H]1[C@@]1(C)O[C@@H]1CC=C(C)C` the outcome was “inactive”.
